The text below walks through data of PubChem BioAssay AID488969 (Vanderbilt High Throughput Screening Facility, 2010).

Over roughly 110,000 compounds, “z-score” has its median near -0.1; the highest 2% begin near 2. What follows is part of a selection rich in the highest values, with near analogues and random picks from the rest. The source made the active and inactive calls.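 The calls were made as follows: active = z-score in the third read window above 3 or below -3; inactive = the rest.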

Metabotropic glutamate receptor 8 (Rattus norvegicus), sequence (P70579 whole entry, looked up): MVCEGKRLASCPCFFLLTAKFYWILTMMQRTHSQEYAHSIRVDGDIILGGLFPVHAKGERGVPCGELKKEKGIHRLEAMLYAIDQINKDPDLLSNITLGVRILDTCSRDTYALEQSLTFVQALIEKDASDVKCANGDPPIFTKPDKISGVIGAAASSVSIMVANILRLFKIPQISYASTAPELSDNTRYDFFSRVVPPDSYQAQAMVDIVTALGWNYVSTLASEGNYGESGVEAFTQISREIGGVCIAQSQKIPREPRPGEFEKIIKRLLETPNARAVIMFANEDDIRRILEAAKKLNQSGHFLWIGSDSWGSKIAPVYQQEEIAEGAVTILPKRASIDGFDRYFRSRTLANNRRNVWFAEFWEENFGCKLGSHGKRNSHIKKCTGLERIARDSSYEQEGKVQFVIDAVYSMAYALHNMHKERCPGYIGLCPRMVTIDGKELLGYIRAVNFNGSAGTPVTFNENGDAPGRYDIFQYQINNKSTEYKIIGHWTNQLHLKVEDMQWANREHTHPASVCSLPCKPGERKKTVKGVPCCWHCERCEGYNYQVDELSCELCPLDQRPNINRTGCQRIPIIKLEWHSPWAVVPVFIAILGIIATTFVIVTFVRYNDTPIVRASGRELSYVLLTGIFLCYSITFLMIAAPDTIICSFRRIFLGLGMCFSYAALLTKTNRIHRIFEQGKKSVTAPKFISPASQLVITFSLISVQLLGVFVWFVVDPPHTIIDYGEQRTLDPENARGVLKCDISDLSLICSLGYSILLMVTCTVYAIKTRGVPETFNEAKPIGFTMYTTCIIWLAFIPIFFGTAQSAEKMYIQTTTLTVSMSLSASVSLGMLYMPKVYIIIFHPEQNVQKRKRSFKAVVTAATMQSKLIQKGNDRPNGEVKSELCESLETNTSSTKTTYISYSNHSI

This experiment addresses Metabotropic glutamate receptor 8 (Rattus norvegicus) (UniProt P70579). As to the kind of experiment: rat mGluR8 modulators via GIRK flux, primary screen, cell-based, thallium flux, HTS (AID 488969). As to conditions: HEK293 rat mGluR8, GIRK (G protein-gated inwardly rectifying potassium channel) thallium flux, FluoZin2; at 10 µM; stronger effect = higher value; submaximal glutamate (EC20) added with thallium.
In the case of `O=C(O)CCCC(=O)Nc1ccc(Br)cc1`, the z-score is 0.0741.

As to `CCCC(=O)OCC(=O)Nc1ccc(N=Nc2ccccc2)cc1`, the z-score was 0.427. Under `CCOC(=O)Cc1csc(NC(=O)Nc2ccccc2)n1` stands 3.05 (active); under `O=S(=O)(c1cccc(C(F)(F)F)c1)N1CCC(c2cc(-c3cccc4ccccc34)n[nH]2)CC1`, 1.58. For `CCOC(=O)N1CCN(c2cc3nccnc3cc2F)CC1`, the z-score was -0.142. The value for `O=C(NC(=S)NCC1COc2ccccc2O1)c1ccccc1` (stereo unspecified) was 6.58 (active); that for `c1cc2c3c(cccc3c1)NC1(CCCCC1)N2` was -0.436; that for `Cc1nc(NCCc2ccc(S(N)(=O)=O)cc2)c2c(C)c(C)sc2n1` was 6.05 (active). Take `CCOC(=O)CNC(=O)CSc1nc2ncc(Br)cc2[nH]1`: the z-score is 0.941. Regarding `CCCn1c(C)cc(/C=C(\C#N)C(=O)OCC(=O)Nc2cccc(OC)c2)c1C`, the z-score is 3.42 (active). The molecule `COc1ccc(-c2ccc(CCC(=O)O)n2C(C)C)cc1` registered a z-score of -0.109. The molecule `Cc1cc(C)nc(SCC(=O)Nc2nc(-c3ccccc3)c(-c3ccccc3)o2)n1` yielded a z-score of -0.522. In the case of `CSc1cccc(NC(=O)CN(c2ccc(C)cc2C)S(C)(=O)=O)c1`, the z-score is 3.01 (active).

`O=C(O)CCn1c(SCc2cccc3ccccc23)nc2ccccc21` returned a z-score of 2.1. Under `O=C(CCc1nc(-c2ccccc2F)no1)NC1CCN(Cc2ccccc2)CC1` stands 0.608; under `O=C(CSc1ccc(Cl)cc1)N1CCN(c2ncc(C(F)(F)F)cc2Cl)CC1`, -0.0561. Under `CSc1cccc(NC(=O)CN(c2cccc(C)c2)S(C)(=O)=O)c1` stands 0.00929. Under `CCC1CCCCN1C(=S)NC(=O)c1ccc([N+](=O)[O-])cc1` (stereo unspecified) stands 9.16 (active); under `NC(=O)c1ccccc1OCC(=O)NC12CC3CC(CC(C3)C1)C2`, -0.0638.

On to `Cc1ccc2nsnc2c1NC(=S)NC(=O)c1ccco1`, for which the z-score is 6.75 (active).

`O=C(/C=C/c1ccccc1)/C=C/c1ccccc1` came in with a z-score of -0.389. Under `CCOC(=O)CSc1nc(C)c2cc(OC)ccc2n1` stands 6.89 (active); under `O=C(COc1ccc(Cl)cc1Cl)NC(=S)N1CCCc2ccccc21`, 13.2 (active); under `COC(=O)c1cc(C(=O)OC)cc(N2C(=O)CC(Sc3nc(C)cc(C)n3)C2=O)c1` (stereo unspecified), 0.178. Under `CCOC(=O)C(C)Sc1nc(C2CC2)cc(C(F)(F)F)c1C#N` (stereo unspecified) stands 1.1; under `CCCCOC(=O)c1ccc(NC(=S)NC(=O)c2c(Br)c(C)nn2C)cc1`, 4.24 (active). Under `CCCN(CCC)C1=N/C(=C\c2ccco2)C(=O)N1c1ccccc1` stands -0.536; under `CCc1cc2c(N=Nc3c(O)[nH]c4ccccc34)ncnc2s1`, -0.149; under `Cc1nc(C(F)(F)F)nc(Nc2ccc(Br)cc2)c1C#N`, -0.188. Molecule `CCn1c(-c2c[nH]c3ccccc23)n[nH]c1=S` showed a z-score of -0.0356. Under `O=C(c1cc2sccc2n1Cc1ccc(F)cc1)N1CCCc2ccccc21` stands 0.225. Under `O=C1C2CCCCC2C(=O)N1c1cccc(OS(=O)(=O)c2ccccc2)c1` (stereo unspecified) stands -0.275; under `CC(/C=N/n1c(-c2cc(C)[nH]n2)n[nH]c1=S)=C\c1ccccc1`, -0.302; under `S=C(NCCN1CCOCC1)N/N=C/c1ccccc1`, 0.728. Under `CC(C)(C)NC(=O)CN(C(=O)Cn1nnc(-c2ccc(Cl)cc2)n1)C1CCN(Cc2ccccc2)CC1` stands -0.128.

For `CC1=C(C(N)=O)C(c2cccs2)n2nc(-c3cccc(Cl)c3)nc2N1` (stereo unspecified), the z-score is 2.14. The value for `Cc1cccc(NC(=S)NCC23C=CC(O2)C2C(=O)N(c4ccc(Cl)cc4)C(=O)C23)c1` (stereo unspecified) was -0.343; that for `O=C(COC(=O)CCC1CCCC1)Nc1ccccc1Sc1ccccc1` was -0.2; that for `COc1ccc(C(=O)C(c2ccccc2)N2CCOCC2)cc1` (stereo unspecified) was 2.44. Under `COc1ccc(-c2nc(-c3cccc(C)c3)[nH]c(=O)c2C#N)cc1` stands -0.296. The value for `CCCC(=O)Nc1nc2ccc(S(N)(=O)=O)cc2s1` was -0.295; that for `CC(C)C(=O)Nc1ccc(C(=O)N2CCCCCC2)cc1` was 2.15. As for `CCCNc1c(N)c(=O)oc2ccccc12`, the z-score worked out at -1.25. On to `COC(=O)NNC(=O)c1ccc(C)cc1`, for which the z-score amounted to 0.0536. The value for `COc1ccc(CCNC(=O)C2CCCN(Cc3nc(-c4cccc(Cl)c4)oc3C)C2)cc1OC` (stereo unspecified) was 1.07; that for `C/C(N)=C(/C#N)C(=O)CSc1nc2ccccc2c(=O)n1CCCO` was -0.389; that for `C=CCN(CC=C)S(=O)(=O)c1ccc(NC(=S)NC(=O)c2ccco2)cc1` was 10.3 (active). The value for `COc1ccc(CN(C)CC(=O)Nc2cc(OC)c([N+](=O)[O-])cc2C)c(OC)c1` was -0.503; that for `COc1ccccc1C(=O)NNC(=O)c1cccc(F)c1` was -0.0578. As to `COCc1cc(C)nc(Nc2ccc(C)cc2C)c1C#N`, the z-score is -0.225.

Take `O=C(COc1ncnc2sccc12)N1CCc2ccccc2C1`: the z-score was 0.0441. On to `Cc1cccc(N2C(N)=NC(N)=NC23CCCCC3)c1`, for which the z-score was 2.24. The value for `CCOC(=O)C1=C(C)Nc2sc(C(=O)c3ccc(C)cc3)c(N)c2C1c1ccc(C(=O)OC)cc1` (stereo unspecified) was -0.284; that for `Cc1ccc(NC(=O)C(=O)NNC(=O)c2ccccc2C)cc1Cl` was -0.171; that for `Cc1ccsc1C1Nc2ccccc2C(=O)N1O` (stereo unspecified) was -0.218. The value for `CC(=O)c1cccc(NC(=S)NC(=O)c2cccc(C)c2)c1` was 7.49 (active); that for `Cc1cccc(N(CC(=O)Nc2ccc(F)cc2)S(C)(=O)=O)c1` was 0.171. In turn, `COC(=O)c1ccc(C)c(NC(=O)Cc2coc3cc(OC)ccc23)c1` displayed a z-score of 0.022. The value for `COc1cccc(C(=O)CSc2nnc(-c3cc(OC)cc(OC)c3)o2)c1` was 0.263; that for `Cc1ccccc1C(=O)Nc1ccccc1C(=O)NCc1ccccc1` was -0.529; that for `CCN(CC)S(=O)(=O)c1ccc(N2CCOCC2)c(NC(=O)Cc2ccccc2)c1` was -0.339. For `CN(CCO)c1ccc([N+](=O)[O-])cc1C(=O)O`, the z-score is 0.404. Under `Clc1ccc(C(c2nnnn2C2CCCC2)N2CCSCC2)cc1` (stereo unspecified) stands -0.998. `CC1(C)CC(=O)c2c(nc3ccccc3c2N)C1` returned a z-score of -1.01. The molecule `COc1ccc(CC(=O)N/N=C/c2cccn2-c2ccc([N+](=O)[O-])cc2)cc1OC` displayed a z-score of -0.892.

As for `CCOc1ccc(C(=O)NCCc2ccccc2)cc1`, the z-score worked out at 0.0133. The value for `O=C(c1ccc(Cl)c([N+](=O)[O-])c1)N(Cc1ccccc1)C1CCS(=O)(=O)C1` (stereo unspecified) was 2; that for `O=C1Nc2ccccc2C12OCCO2` was -0.0845; that for `CC(=O)Oc1ccc2c(c1)cc(C)n2C` was 0.458. The value for `COc1ccc(NC2CS(=O)(=O)CC2NCc2ccccc2)cc1` (stereo unspecified) was 0.261. Under `Cc1ccc2[nH]c(=O)c(CN(Cc3cccs3)S(=O)(=O)c3ccc4c(c3)OCCO4)cc2c1` stands 0.0485. For `N#Cc1ccccc1NC(=O)c1ccccc1OCC(=O)Nc1ccc2c(c1)oc1ccccc12`, the z-score was -0.362. Under `O=C(c1ccc(N2CCN(CCO)CC2)nc1)N1CCOCC1` stands 0.0375. The value for `COCC(C)n1c(SCC(=O)NC(=O)Nc2ccc3c(c2)OCCO3)nc2ccccc2c1=O` (stereo unspecified) was -1.25; that for `COc1ccc(Cl)cc1N(C)C(=O)CCc1nc(-c2ccc(C)cc2)no1` was 0.139; that for `Cc1c(Cl)cccc1NC(=S)/C(=C(\[O-])c1ccc(Cl)s1)[n+]1ccccc1` was 2.24. `Cc1ccccc1CN1CCN(CC(=O)NCc2ccccc2)C1=O` showed a z-score of 0.0216.

`O=C(COC(=O)c1cnccn1)c1ccc2ccccc2c1` gave a z-score of 0.118. Under `O=C(c1ccco1)N1CCN(C(=O)C2CCN(S(=O)(=O)c3cccc4nsnc34)CC2)CC1` stands 0.0379.

As to `COc1ccc2c(CC(=O)NC3CCCc4ccccc43)coc2c1` (stereo unspecified), the z-score was -0.484. Under `Cc1c(NC(=O)CC(=O)Nc2c(C)n(C)n(-c3ccccc3)c2=O)c(=O)n(-c2ccccc2)n1C` stands -0.0936; under `COc1ccc(C(CC(=O)O)NC(=O)c2sc3ccccc3c2Cl)cc1` (stereo unspecified), -0.476. In turn, `O=C(Nc1nnc(-c2ccccc2)o1)c1cccc(N2C(=O)CCC2=O)c1` returned a z-score of -0.326.

In turn, `O=c1[nH]c(CN2CCN(Cc3ccccc3)CC2)nc2sc3c(c12)CCC3` gave a z-score of -0.568. For the molecule `COc1ccc(CCn2c(=N)c(C(=O)NCc3ccco3)cc3c(=O)n4ccccc4nc32)cc1`, the z-score was 0.369. As to `CC(C)(C)Nc1nc(N2CCCC2)nc(N2CCCC2)n1`, the z-score was -0.14. Under `C/C(=N\NC(=O)c1csc(C)c1C)c1ccc(Cl)s1` stands 3.54 (active).

Molecule `COc1ccc(NC(=O)c2cccs2)cc1` displayed a z-score of 0.303. Under `O=C(CCCSc1nc2ccccc2[nH]1)NCc1ccc(Cl)cc1` stands -0.328; under `CC1CCN(C(=O)Cn2c(=O)n(Cc3ccc4c(c3)OCO4)c(=O)c3ccccc32)CC1`, -1.65; under `O=C(CSc1ccc(-c2ccco2)nn1)c1ccccc1`, 7.29 (active). Under `CCC(=O)NC(=S)NNC(=O)c1ccc([N+](=O)[O-])cc1` stands 0.17; under `c1coc(CN(Cc2ccco2)c2ncnc3c2oc2ccccc23)c1`, -2.18. In turn, `O=C(Nc1ccc(Cc2ccncc2)cc1)C1CCC(N2C(=O)C3C4C=CC(C5CC45)C3C2=O)CC1` (stereo unspecified) returned a z-score of -0.424. Under `CCCCn1c(SCC(=O)NCCOC)nc2ccc(N3CCOCC3)cc2c1=O` stands 1.19; under `CC(C)n1c(=O)[nH]c2ccccc21`, 1.11.

For `O=C(CSc1ncnc2ccccc12)N1CCN(c2ccccc2)CC1`, the z-score is -0.0217.

The molecule `COc1ccc(-c2nc3ccccn3c2NCc2ccc3c(c2)OCO3)cc1` gave a z-score of -1.02. As for `Cc1ccc(S(=O)(=O)CC(C)N2CCN(C3CCCCC3)CC2)cc1` (stereo unspecified), the z-score was 1.44. Under `CCc1nnc(NC(=O)CN2CCN(c3cccc(OC)c3)CC2)s1` stands 0.136; under `CSc1cccc(NC(=O)CN(c2ccccc2)S(=O)(=O)N(C)C)c1`, 3.6 (active). `O=c1oc2ccccc2cc1-c1csc(NN=C2CCCCC2)n1` came in with a z-score of -0.185. Under `Clc1cccc(CSc2nc3ccncc3[nH]2)c1` stands 9.69 (active); under `COc1ccc(OC)c(C2C(C(N)=O)=C(C)Nc3nc(-c4cccc(Cl)c4)nn32)c1` (stereo unspecified), 1.16.

`O=C(O)c1ccc(NS(=O)(=O)c2cc(Cl)ccc2Cl)cc1` displayed a z-score of -0.151. The value for `O=C(Nc1ccc2ccccc2c1)C(c1ccccc1)C1CCCC1` (stereo unspecified) was 0.0599; that for `COC(=O)c1c(NS(=O)(=O)c2cccs2)sc2c1CCCC2` was 6.32 (active); that for `Cc1csc(SCC(=O)Nc2ncc(Cl)c(C)c2Cl)n1` was 0.185.

Consider `O=C(NC(=S)N1CCN(c2ccc(Cl)cc2[N+](=O)[O-])CC1)c1cccs1`, for which the z-score is 9.46 (active).

With `CCN1CCCC1CNC(=O)C(=O)Nc1ccccc1OC` (stereo unspecified), the z-score was 0.00956. Under `COc1ccc(-n2c(Cc3cccn3C)nnc2SCC(=O)NCCc2ccccc2)cc1` stands -0.482. Under `Cn1nc(CC(=O)Nc2cccc3ncccc23)c2ccccc2c1=O` stands 2.01. The value for `CCn1c(NCc2ccco2)nc2c1c(=O)n(C)c(=O)n2C` was 0.397; that for `Cc1nnc2c3ccccc3c(-c3cccc4ccccc34)nn12` was -1.04; that for `Cc1cccc(Nc2nnc(SCC3CCCCO3)s2)c1C` (stereo unspecified) was -0.0272.

`CCN1CCCC1CNC(=O)C(=O)Nc1ccc(OC)cc1` (stereo unspecified): the z-score is 0.521.
